The results in this text go back to PubChem BioAssay.

Molecules are shown by their SMILES. A number with no mark means an inactive call. Activity calls are given as the source filed them.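 The calls were made as follows: active = inhibition at or above 50% relative to wild type and mutant plate controls; inactive = inhibition below 50%.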

What is called inhibition is the drop in the measured response relative to a control, in per cent.

The assay is described as follows: inhibitors of Chlamydomonas gravitaxis, primary screen, whole organism, Chlamydomonas reinhardtii, WT vs cilia-less mutant, absorbance, 96-well (AID 463189).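 Also: 0% = wild type cc124 cells in DMSO and 100% = ciliumless bld1 mutant cells.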 To be noted: OD600 absorbance, 2 days, at 10 µM, active compounds read high.
Regarding `CCNC(=O)[C@H]1O[C@@H](n2cnc3c(N)nc(NCCc4ccc(CCC(=O)O)cc4)nc32)C(O)[C@H]1O` (stereo not given in full), the inhibition is 3.28%.

As for `CC(C)NCC(O)c1ccc(NS(C)(=O)=O)cc1` (stereo not given), the inhibition is -0.482%.

On to `O=c1cc(-c2ccccc2)[nH]c2nc(Cl)ccc12`, for which the inhibition is 6.49%.

As to `CC(C)[C@@H](CO)Nc1nc(Nc2cccc(Cl)c2)c2ncn(C(C)C)c2n1`, the inhibition is -2.67%.

With `Nc1ccc(S(=O)(=O)Nc2ccnn2-c2ccccc2)cc1`, the inhibition was -0.772%.

In the case of `CC(=O)NCCc1ccc(O)c(O)c1`, the inhibition is 5.98%.

As for `O=C(c1ccccc1)c1ccc2n1CCC2C(=O)O` (stereo not given), the inhibition was -6.13%.

Take `N#C/C(=C\c1ccc(O)c(O)c1)C(=O)NCCc1ccccc1`: the inhibition was -1.25%.

In the case of `CC(=O)O[C@]1(C(C)=O)CC[C@H]2[C@@H]3C=C(Cl)C4=CC(=O)[C@@H]5C[C@@H]5[C@]4(C)[C@H]3CC[C@@]21C`, the inhibition was 6.43%.

For the compound `COC(=O)[C@H]1[C@H]2C[C@@H]3c4[nH]c5cc(OC)ccc5c4CCN3C[C@H]2C[C@@H](OC(=O)c2cc(OC)c(OC)c(OC)c2)[C@@H]1OC`, the inhibition is -3.87%.

On to `O=Nc1c(-c2c(O)[nH]c3ccccc23)[nH]c2ccccc12`, for which the inhibition was 1.78%.

Turning to `NC(=O)c1cc[n+](CC2=C(C(=O)O)N3C(=O)[C@@H](NC(=O)[C@@H](c4ccccc4)S(=O)(=O)[O-])[C@H]3SC2)cc1`, the inhibition was -6.94%.

Take `Cc1cccc(C)c1OCC(N)C(C)C` (stereo not given): the inhibition was 9.25%.

Turning to `CC(C)c1ccc2c(c1)c(SC(C)(C)C)c(CC(C)(C)C(=O)O)n2Cc1ccc(Cl)cc1`, the inhibition is 9.82%.

Turning to `CC(C)NNC(=O)c1ccncc1`, the inhibition was 2.86%.

On to `C[C@@H](NC(=O)/C(C#N)=C/c1ccc(O)c(O)c1)c1ccccc1`, for which the inhibition was 4.46%.

Regarding `NCCS(=O)O`, the inhibition was 4.12%.

Consider `CCN(Cc1ccncc1)C(=O)C(CO)c1ccccc1` (stereo not given), for which the inhibition was 7.61%.

In the case of `FC(F)(F)c1cc(CO[C@H]2CCCN[C@H]2c2ccccc2)cc(C(F)(F)F)c1`, the inhibition is 14.5%.

Take `CC1CN(S(=O)(=O)c2cccc3cnccc23)CCN1` (stereo not given): the inhibition is 5.73%.

On to `NNc1nncc2ccccc12`, for which the inhibition is -2.73%.

In the case of `COc1cccc(OC)c1OCCNCC1CSc2ccccc2O1` (stereo not given), the inhibition was 10.3%.

Regarding `O=C1CCC(c2ccc(-n3ccnc3)cc2)=NN1`, the inhibition is -5.18%.

As for `Clc1ccccc1C(c1ccccc1)(c1ccccc1)n1ccnc1`, the inhibition was 96% (active).

Turning to `N#CC(C#N)=C(N)/C(C#N)=C/c1ccc(O)cc1`, the inhibition is 5.33%.

For the compound `NCCCCNS(=O)(=O)c1cccc2c(Cl)cccc12`, the inhibition is -1.51%.

On to `Cc1nc(N=Nc2cc(S(=O)(=O)O)c3cc([N+](=O)[O-])cc(S(=O)(=O)O)c3c2)c(COP(=O)(O)O)c(C=O)c1O`, for which the inhibition was 0.765%.

With `NC(=O)c1ncn([C@@H]2O[C@H](CO)[C@@H](O)[C@H]2O)c1O`, the inhibition was 13.2%.

Take `O=C(Cc1ccc(Cl)c(Cl)c1)OCCN1CCCC1`: the inhibition was -10.1%.

Take `CC1(C)CCC2=C(O1)c1ccccc1C(=O)C2=O`: the inhibition is 153% (active).

As to `O=S(=O)(NCCNC/C=C/c1ccc(Br)cc1)c1cccc2cnccc12`, the inhibition is 19.5%.

Regarding `CN1C(C)(C)CCCC1(C)C`, the inhibition was 7.18%.

For `N[C@@H](CCC(=O)N[C@H](CSN=O)C(=O)NCC(=O)O)C(=O)O`, the inhibition was 3.12%.

On to `CCCCCCCCCCCCC/C=C/C(O)C(N)CO` (stereo not given), for which the inhibition was -1.48%.

For `NC(=Nc1ccccc1)NC(=O)c1nc(Cl)c(N)nc1N`, the inhibition is -0.27%.

`O=[N+]([O-])c1ccc(CSc2ncnc3c2ncn3[C@@H]2O[C@H](CO)[C@H](O)C2O)cc1` (stereo not given in full): the inhibition was -2.08%.

On to `COc1cccc(C(=O)NCCN2CCN(c3ccc(Cl)cc3)CC2)c1`, for which the inhibition was 0.497%.

`O=c1cc(O)cc(/C=C/c2ccc(O)c(O)c2)o1`: the inhibition was -6.22%.

Regarding `Nc1nc(OCc2ccccc2)c2[nH]cnc2n1`, the inhibition is 0.83%.

As to `S=C(S)N1CCCC1`, the inhibition was 21.2%.
